Reference: PubChem BioAssay (NCI)
Compounds without any hit were thinned out: in the full panel of roughly 83,000, 20% have a hit.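 Single-concentration screen, 48 h exposure, 96-well plates. Endpoint: percent growth. Below 10 = active.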 Activity calls are given as the source filed them.

Tested on: BT-549 breast
Experiment: NCI-60 one-dose screen, 48 h (100 = growth as untreated, 0 = no growth, -100 = all killed)
Settings: 10 µM unless noted

`CCN(CC)CCCC(C)Nc1c2ccc(C)cc2nc2ccc(OC)cc12` (stereo unspecified) was tested. Which growth did it give?
The growth was 73% (inactive).

`C#C[C@]1(O)CC[C@H]2[C@@H]3CC=C4c5nc(N)sc5CC[C@]4(C)[C@H]3CC[C@@]21C` was tested. Which growth did it give?
The growth was 0.196% (active).

Which growth does the source give for `COc1cc(C)cc2oc3oc(=O)c(-c4nc5ccccc5s4)cc3c(=O)c12` here?
Its growth is 92.7% (inactive).

For `COC(=O)[C@]12CCC(C)(C)C[C@H]1C1=CC[C@@H]3[C@@]4(C)C/C(=C/c5cccnc5)C(=O)C(C)(C)[C@@H]4CC[C@@]3(C)[C@]1(C)CC2`, which growth is on record?
Its growth is -45.7% [100 µM] (active).

How did the growth turn out when `O=C(Nc1cccc(C2=NCCN2)c1)c1cccc(C(=O)Nc2cccc(C3=NCCN3)c2)c1` was run?
Its growth is 110% (inactive).

How did the growth turn out when `CCOc1cc(NC(=O)c2ccccc2)c(OCC)cc1N` was run?
Its growth is 130% (inactive).

Which growth does the source give for `CC1(C)CC[C@]2(C(=O)OC(=O)[C@]34CCC(C)(C)C[C@@H]3C3=CC[C@@H]5[C@@]6(C)CCC(=O)C(C)(C)[C@@H]6CC[C@@]5(C)[C@]3(C)CC4)CC[C@]3(C)C(=CC[C@@H]4[C@@]5(C)CCC(=O)C(C)(C)[C@@H]5CC[C@]43C)[C@H]2C1` here?
The growth was 75.3% [100 µM] (inactive).

How did the growth turn out when `CCCc1cc2cc(-n3nc(C)c4c3CC(C)(C)CC4=O)cc(NC3CCSCC3)c2c(=O)[nH]1` was run?
The growth was 61.5% (inactive).

For `CC(=O)OC[C@]12CC[C@@H]([C@@H](C)C(N)=O)[C@@H]1[C@H]1CC[C@@H]3[C@@]4(C)CC[C@H](OC(C)=O)C(C)(C)[C@@H]4CC[C@@]3(C)[C@]1(C)CC2`, which growth is on record?
The growth was -55.1% [100 µM] (active).

With `O=C(N/N=C/c1ccc([N+](=O)[O-])cc1)c1ccc(Br)o1` as the molecule, how does the growth read?
Its growth is 109% (inactive).

For `O=[N+]([O-])c1ccc(O)c(-c2nc3ccccc3s2)c1`, which growth is on record?
The growth was 60.7% (inactive).

`COc1cccc(-c2[nH]c(=S)ncc2C(=O)c2ccccc2)c1` was tested. Which growth did it give?
Its growth is 73.9% (inactive).

How did the growth turn out when `COc1ccc2nc3c(cc2c1)C(=O)CC(C(F)(F)F)C3` (stereo unspecified) was run?
Its growth is 61% (inactive).

With `CCN(CC)CCCOc1ccc2c(c1)O/C(=C\c1cccc(OC)c1)C2=O` as the molecule, how does the growth read?
The growth was 78.4% (inactive).

Which growth does the source give for `CCc1cccc(Cl)c1` here?
Its growth is 92% (inactive).

Which growth does the source give for `CCCCCN(CCCCC)CCCCCCCCN1CCCc2ccccc21` here?
The growth was 88.6% (inactive).

Which growth does the source give for `COc1ccc2c(c1)c(-c1noc(C(=O)c3cn(C)c4ncc(Br)cc34)n1)cn2C` here?
Its growth is 82.7% (inactive).

For `NS(=O)(=O)c1ccc(CCN2C(=O)/C(=C\c3ccccc3)C=C2c2ccc(Cl)cc2)cc1`, which growth is on record?
The growth was 96.4% (inactive).

With `Cc1ncc(C(=O)Nc2ccc(CN3CCN(C)CC3)c(C(F)(F)F)c2)cc1C#Cc1c(N)ncc2ccc(C#N)cc12` as the molecule, how does the growth read?
The growth was 51.4% (inactive).

`CCCCN(CCCC)CC(O)c1ccc(OCc2ccccc2)c2ccccc12` (stereo unspecified) was tested. Which growth did it give?
The growth was 111% (inactive).

Which growth does the source give for `CC[C@]12C=CCN3CC[C@@]4(c5ccc(OC)cc5N(C)[C@H]4[C@@](O)(C(=O)OC)[C@@H]1OC(=O)CCC(=O)O[C@H]1CC[C@H]4[C@@H]5CCC6=CC(=O)CC[C@@H]6[C@H]5CC[C@]14C)[C@@H]32` here?
Its growth is -8.65% [100 µM] (active).

Which growth does the source give for `CC(C)c1ccc(/C=N/N=C(N)N)cc1` here?
The growth was 86.3% (inactive).

With `C=C(C)[C@@H]1CC[C@]2(C(N)=O)CC[C@]3(C)[C@H](CC[C@@H]4[C@@]5(C)CC[C@H](O)C(C)(C)[C@@H]5CC[C@]43C)[C@@H]12` as the molecule, how does the growth read?
Its growth is -21.6% [100 µM] (active).

`CC1(C)CC[C@]2(C(=O)O)CC[C@]3(C)C(=CC[C@@H]4[C@@]5(C)C/C(=C/c6cccnc6)[C@H](O)C(C)(C)[C@@H]5CC[C@]43C)[C@@H]2C1` was tested. Which growth did it give?
The growth was 0.607% [100 µM] (active).

Which growth does the source give for `C#CCNC(=O)CC[C@]1(C)[C@H]2CC[C@@H]3[C@@H]([C@@](C)(O)CCC=C(C)C)CC[C@@]3(C)[C@]2(C)CC[C@H]1C(=C)C` here?
Its growth is 41.8% [100 µM] (inactive).

`CCOC(=O)c1nn(C2CCCCO2)c2ccc(NC(=O)CSc3nc4ccccc4c(=O)[nH]3)cc12` (stereo unspecified) was tested. Which growth did it give?
The growth was 89.6% (inactive).

For `O=C(Nc1ccc(Oc2ccc(F)cc2)c(Cl)c1)c1cccnn1`, which growth is on record?
Its growth is 103% (inactive).

For `CC(=O)n1cc(C=O)c2ccccc21`, which growth is on record?
The growth was 96.5% (inactive).

Tested on: MDA-MB-435 melanoma
Experiment: as above
Settings: 10 µM unless noted

Which growth does the source give for `CC(=O)CC(=O)SC1=NCCS1` here?
Its growth is 106% (inactive).

Which growth does the source give for `CCCCCCCCCCCCCCNC(=O)Nc1ccc(Cl)c(Cl)c1` here?
Its growth is 18.3% (inactive).

For `O=S(=O)(NCc1ccccc1)c1ncnc2nc[nH]c12`, which growth is on record?
Its growth is 110% (inactive).

With `Cc1cc(-c2ccc(N=Nc3c(S(=O)(=O)O)cc4cc(S(=O)(=O)O)cc(N)c4c3O)c(C)c2)ccc1N=Nc1cc(S(=O)(=O)O)c2ccccc2c1O` as the molecule, how does the growth read?
Its growth is 104% (inactive).

Which growth does the source give for `CC1=C/C(=C(\c2cc(C)c(O)c(C(=O)O)c2)c2c(Cl)cccc2Cl)C=C(C(=O)O)C1=O` here?
Its growth is 108% (inactive).

With `O=C(Nc1ccccc1)Nc1ccc(C(=O)/C=C/c2ccc(N3CCCC3)cc2)cc1` as the molecule, how does the growth read?
The growth was 4.29% (active).

`CC(C)(C)c1cc(C(=O)Nc2ccc(C(=O)NCCN)cc2)cc(C(C)(C)C)c1` was tested. Which growth did it give?
The growth was -49.5% (active).

How did the growth turn out when `C[C@@H]1C[C@H]2C(=O)O[C@@H](C)[C@H](NC(=O)[C@H](Cc3cc(F)cc(F)c3)NC(=O)Nc3ccc(Cl)cc3F)C(=O)N3C[C@H](O)C[C@H]3C(=O)N3CCN(C)C[C@H]3C(=O)N[C@@H](C)C(=O)N2C1` was run?
The growth was 22.3% (inactive).

`C=C(C)[C@@H]1CC[C@]2(COC(=O)c3ccccc3C(=O)O)CC[C@]3(C)[C@H](CC[C@@H]4[C@@]5(C)CC[C@H](OC(=O)c6ccccc6C(=O)O)C(C)(C)[C@@H]5CC[C@]43C)[C@@H]12` was tested. Which growth did it give?
The growth was 30.8% [100 µM] (inactive).

Which growth does the source give for `C[C@H]1[C@H](C)CC[C@]2(C(=O)N3CCN(C)CC3)CC[C@]3(C)C(=CC[C@@H]4[C@@]5(C)C/C(=C/c6ccco6)C(=O)C(C)(C)[C@@H]5CC[C@]43C)[C@H]12` here?
Its growth is 42.6% [100 µM] (inactive).

Which growth does the source give for `CCN(CC)CCCC(C)Nc1c2ccc(C)cc2nc2ccc(OC)cc12` (stereo unspecified) here?
Its growth is 10.2% (inactive).

`C#C[C@]1(O)CC[C@H]2[C@@H]3CC=C4c5nc(N)sc5CC[C@]4(C)[C@H]3CC[C@@]21C` was tested. Which growth did it give?
The growth was 15.5% (inactive).

Which growth does the source give for `COc1cc(C)cc2oc3oc(=O)c(-c4nc5ccccc5s4)cc3c(=O)c12` here?
The growth was 95.3% (inactive).

Which growth does the source give for `COC(=O)[C@]12CCC(C)(C)C[C@H]1C1=CC[C@@H]3[C@@]4(C)C/C(=C/c5cccnc5)C(=O)C(C)(C)[C@@H]4CC[C@@]3(C)[C@]1(C)CC2` here?
Its growth is -51.1% [100 µM] (active).

Which growth does the source give for `O=C(Nc1cccc(C2=NCCN2)c1)c1cccc(C(=O)Nc2cccc(C3=NCCN3)c2)c1` here?
Its growth is 98.8% (inactive).

`CCOc1cc(NC(=O)c2ccccc2)c(OCC)cc1N` was tested. Which growth did it give?
The growth was 107% (inactive).

For `CC1(C)CC[C@]2(C(=O)OC(=O)[C@]34CCC(C)(C)C[C@@H]3C3=CC[C@@H]5[C@@]6(C)CCC(=O)C(C)(C)[C@@H]6CC[C@@]5(C)[C@]3(C)CC4)CC[C@]3(C)C(=CC[C@@H]4[C@@]5(C)CCC(=O)C(C)(C)[C@@H]5CC[C@]43C)[C@H]2C1`, which growth is on record?
Its growth is 63.2% [100 µM] (inactive).

With `CCCc1cc2cc(-n3nc(C)c4c3CC(C)(C)CC4=O)cc(NC3CCSCC3)c2c(=O)[nH]1` as the molecule, how does the growth read?
Its growth is 26.5% (inactive).

With `CC(=O)OC[C@]12CC[C@@H]([C@@H](C)C(N)=O)[C@@H]1[C@H]1CC[C@@H]3[C@@]4(C)CC[C@H](OC(C)=O)C(C)(C)[C@@H]4CC[C@@]3(C)[C@]1(C)CC2` as the molecule, how does the growth read?
The growth was -63.8% [100 µM] (active).

With `O=C(N/N=C/c1ccc([N+](=O)[O-])cc1)c1ccc(Br)o1` as the molecule, how does the growth read?
Its growth is 108% (inactive).

With `O=[N+]([O-])c1ccc(O)c(-c2nc3ccccc3s2)c1` as the molecule, how does the growth read?
Its growth is 71.4% (inactive).

How did the growth turn out when `COc1cccc(-c2[nH]c(=S)ncc2C(=O)c2ccccc2)c1` was run?
Its growth is -20% (active).

`COc1ccc2nc3c(cc2c1)C(=O)CC(C(F)(F)F)C3` (stereo unspecified) was tested. Which growth did it give?
The growth was -47.7% (active).

Which growth does the source give for `CCN(CC)CCCOc1ccc2c(c1)O/C(=C\c1cccc(OC)c1)C2=O` here?
The growth was 91.9% (inactive).

With `CCc1cccc(Cl)c1` as the molecule, how does the growth read?
The growth was 107% (inactive).

Which growth does the source give for `CCCCCN(CCCCC)CCCCCCCCN1CCCc2ccccc21` here?
Its growth is 87.9% (inactive).

`COc1ccc2c(c1)c(-c1noc(C(=O)c3cn(C)c4ncc(Br)cc34)n1)cn2C` was tested. Which growth did it give?
Its growth is 63.1% (inactive).

`NS(=O)(=O)c1ccc(CCN2C(=O)/C(=C\c3ccccc3)C=C2c2ccc(Cl)cc2)cc1` was tested. Which growth did it give?
Its growth is 99.8% (inactive).

`Cc1ncc(C(=O)Nc2ccc(CN3CCN(C)CC3)c(C(F)(F)F)c2)cc1C#Cc1c(N)ncc2ccc(C#N)cc12` was tested. Which growth did it give?
Its growth is 7.01% (active).

With `CCCCN(CCCC)CC(O)c1ccc(OCc2ccccc2)c2ccccc12` (stereo unspecified) as the molecule, how does the growth read?
Its growth is 51.2% (inactive).

For `CC[C@]12C=CCN3CC[C@@]4(c5ccc(OC)cc5N(C)[C@H]4[C@@](O)(C(=O)OC)[C@@H]1OC(=O)CCC(=O)O[C@H]1CC[C@H]4[C@@H]5CCC6=CC(=O)CC[C@@H]6[C@H]5CC[C@]14C)[C@@H]32`, which growth is on record?
The growth was 7.01% [100 µM] (active).

With `CC(C)c1ccc(/C=N/N=C(N)N)cc1` as the molecule, how does the growth read?
The growth was -28.7% (active).

For `C=C(C)[C@@H]1CC[C@]2(C(N)=O)CC[C@]3(C)[C@H](CC[C@@H]4[C@@]5(C)CC[C@H](O)C(C)(C)[C@@H]5CC[C@]43C)[C@@H]12`, which growth is on record?
The growth was -4.44% [100 µM] (active).

With `CC1(C)CC[C@]2(C(=O)O)CC[C@]3(C)C(=CC[C@@H]4[C@@]5(C)C/C(=C/c6cccnc6)[C@H](O)C(C)(C)[C@@H]5CC[C@]43C)[C@@H]2C1` as the molecule, how does the growth read?
The growth was 7.02% [100 µM] (active).

How did the growth turn out when `C#CCNC(=O)CC[C@]1(C)[C@H]2CC[C@@H]3[C@@H]([C@@](C)(O)CCC=C(C)C)CC[C@@]3(C)[C@]2(C)CC[C@H]1C(=C)C` was run?
The growth was 43.2% [100 µM] (inactive).

For `CCOC(=O)c1nn(C2CCCCO2)c2ccc(NC(=O)CSc3nc4ccccc4c(=O)[nH]3)cc12` (stereo unspecified), which growth is on record?
Its growth is 107% (inactive).

For `O=C(Nc1ccc(Oc2ccc(F)cc2)c(Cl)c1)c1cccnn1`, which growth is on record?
Its growth is 67.2% (inactive).

Which growth does the source give for `CC(=O)n1cc(C=O)c2ccccc21` here?
Its growth is 109% (inactive).
